FGF22 binding-1 – shifts melting point of recombinant human FGF22; Q9HCT0; recombinant FGF22 thermal shift, SYPRO orange fluorescence; percent of sucrose octasulfate shift, DMSO zero; activity (Tm shift, normalised), % at 9.99 µM; actives 1.5% (n = 340,000); AID 651658;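 active = mean Tm shift, scaled 0 neutral to 100 positive control, at about 1.3% or above, every replicate too, limit read from the data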
proKLK7 act – activators of human kallikrein-7 zymogen; P49862; purified proKLK7, EDANS-DABCYL substrate fluorescence; 100% is mature enzyme control, 0% vehicle; activation, % at 7 µM; actives 0.9% (n = 370,000);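 active = activation above the mean of all tested compounds plus 3 SD, computed per campaign excluding outliers beyond control limits, cut at about 13% in these data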
Ecoli rRNA inh – selective bacterial rRNA inhibition in E. coli; AID 720706; E. coli WT GFP vs humanized-ribosome RFP mutants, fluorescence, 24 h; hits give low values; DMSO median 0, no signal -100; GFP signal change (wild-type ribosome), % (test concentration not listed); actives 1.6% (n = 350,000);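 active = significant combined selectivity score with lowered wild-type GFP, culture density cut under 30%, mutant RFP and density less affected; inactive = any of these conditions unmet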
ADAM17 inh – inhibitors of human ADAM17 | inhibition, % at 6.95 µM | AID 720648 | recombinant ADAM17, EDANS/DABCYL FRET peptide cleavage | actives 0.83% (n = 370,000);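 active = inhibition above the mean of compounds lying between control limits plus 3 SD, set per campaign, cut at about 8.5% in these data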
Target sequence (P78536 215-824 limits assumed): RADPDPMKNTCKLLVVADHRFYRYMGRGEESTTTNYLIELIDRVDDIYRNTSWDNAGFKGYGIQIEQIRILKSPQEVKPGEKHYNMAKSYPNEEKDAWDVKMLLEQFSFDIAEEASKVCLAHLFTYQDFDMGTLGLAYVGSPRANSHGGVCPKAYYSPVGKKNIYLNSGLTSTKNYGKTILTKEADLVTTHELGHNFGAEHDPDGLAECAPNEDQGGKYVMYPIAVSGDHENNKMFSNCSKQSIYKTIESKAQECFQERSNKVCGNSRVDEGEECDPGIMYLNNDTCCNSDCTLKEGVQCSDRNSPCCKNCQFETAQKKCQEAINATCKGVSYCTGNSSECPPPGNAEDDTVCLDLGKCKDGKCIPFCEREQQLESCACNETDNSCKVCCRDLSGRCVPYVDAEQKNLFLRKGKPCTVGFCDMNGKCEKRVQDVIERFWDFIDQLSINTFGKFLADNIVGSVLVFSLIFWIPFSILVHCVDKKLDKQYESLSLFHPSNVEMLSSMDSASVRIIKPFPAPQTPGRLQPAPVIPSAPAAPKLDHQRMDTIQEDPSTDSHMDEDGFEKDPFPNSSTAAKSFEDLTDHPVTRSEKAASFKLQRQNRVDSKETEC
ADAM10 inh – inhibitors of human ADAM10 | inhibition, % at 7 µM | O14672 | actives 0.62% (n = 370,000) | AID 720582 | recombinant ADAM10, EDANS/DABCYL FRET peptide cleavage, 3 h;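 active = inhibition above a per-campaign cutoff equal to the mean of compounds falling between control-based bounds plus 3 SD, cut at about 20% in these data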
FGF22 binding-2 – FGF22 (human) binding in thermal shift. shares compounds with FGF22 binding-1. recombinant FGF22 thermal shift, SYPRO orange fluorescence. thermal shift activity, °C (ΔTm) at 38 µM. actives 2% (n = 1,000). AID 720646;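 active = fitted rise in melting shift crosses a set limit at or below the top valid dose tested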
TSA no protein – compound-only SYPRO artifact for FGF22 binders; AID 743019; actives 2% (n = 1,000); shares compounds with FGF22 binding-1; AC50, µM (top dose mostly 38 µM); compound-only SYPRO orange thermal shift counter-screen, no protein;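 active = rising signal whose fitted curve reaches the 0.54 level within the top valid dose, showing a melting point, actives reach about 13 µM in these data; inactive = the rest, including activity in the opposite direction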; also: value is where the raw curve crosses a fixed level and not half-maximal
A number is an active result; . = inactive; / = no result given. In the library only some 3.8% were active in any assay of this set; here they are far more common.

SMILES	FGF22 binding-1	proKLK7 act	Ecoli rRNA inh	ADAM17 inh	ADAM10 inh	FGF22 binding-2	TSA no protein
C[C@H](NC(=O)C[C@@H]1CC[C@@H]2[C@H](COC[C@@H](O)CN2C(=O)Nc2cccc(Cl)c2)O1)c1ccccc1	1.5	/	.	/	/	.	.
COc1ccc(OC)c(N(CC(=O)Nc2ccccc2)S(=O)(=O)c2ccccc2)c1	.	.	.	.	.	/	/
CC=Cc1ccc2n(c1=O)C[C@H]1[C@H](CO)[C@@H](C(=O)NC3CCC3)[C@@H]2N1Cc1ccccc1 (mixture of isomers)	.	/	.	/	/	/	/
Cc1cccc(S(=O)(=O)N2CCCCN3[C@@H](CO)[C@@H](c4ccc(C#C[C@H](C)O)cc4)[C@@H]3C2)c1	1.3	/	.	/	/	.	.
C[C@H]1CN([C@@H](C)CO)S(=O)(=O)c2ccc(C3=CCCC3)cc2O[C@H]1CN(C)CC1CCOCC1	.	/	.	/	/	/	/
O=C(C[C@@H]1CC[C@H]2[C@@H](COC[C@H](O)CN2CC2CCOCC2)O1)NCC1CCCCC1	.	/	.	/	/	/	/
COc1ccc(NC(=O)N(C)C[C@@H]2Oc3ccc(NS(=O)(=O)c4ccc(OC)cc4)cc3CC(=O)N([C@H](C)CO)C[C@@H]2C)cc1	7.6	/	.	/	/	.	.
COc1cc(OC)cc(C(=O)Nc2ccc(S(=O)(=O)Nc3nc(C)cc(C)n3)cc2)c1	1.4	.	.	.	.	.	.
COC12CC(=O)C(C(C)=O)=C(O)C1(C)c1c(O)c(C)c(O)c(C(C)=O)c1O2 (stereo unspecified)	1.4	.	.	.	.	.	.
C[C@@H]1CN([C@@H](C)CO)C(=O)Cc2cc(NC(=O)C3CC3)ccc2O[C@H]1CN(C)Cc1ccc(Cl)c(Cl)c1	3.1	/	.	/	/	.	.
O=C(N/N=C/c1ccncc1)c1cc2ccccc2o1	1.8	.	.	.	.	.	.
O=C(C[C@@H]1CC[C@@H](NC(=O)Nc2cc(F)ccc2F)[C@@H](CO)O1)Nc1ccccc1	.	/	.	/	/	/	/
CN1/C(=C\C(=O)c2cccc([N+](=O)[O-])c2)Sc2ccccc21	2.2	.	.	.	.	.	.
COc1ccc(S(=O)(=O)Nc2ccc3c(c2)C(=O)N([C@H](C)CO)C[C@H](C)[C@H](CN(C)CC2CC2)OCCCC[C@H](C)O3)cc1	1.4	/	.	/	/	.	.
CCN1CCN(CC(=O)Nc2ccc(OC(F)(F)F)cc2)CC1	.	.	.	.	.	/	/
CC(C)NC(=O)Nc1ccc2c(c1)C(=O)N(C)C[C@H](C)[C@H](CN(C)C(=O)OC(C)(C)C)O2	/	/	.	/	/	/	/
COc1ccc(NC(=O)N(C)C[C@@H]2Oc3ccc(NS(=O)(=O)c4cccs4)cc3CC(=O)N([C@H](C)CO)C[C@H]2C)cc1	28.0	/	.	/	/	.	.
O=C(CCc1ccc(O)cc1)c1c(O)cc(O)cc1O	2.8	.	.	.	.	.	2.95µM
C[C@@H]1CN([C@@H](C)CO)C(=O)Cc2cc(NS(C)(=O)=O)ccc2O[C@H]1CN(C)S(=O)(=O)c1ccccc1	.	/	.	/	/	/	/
CCS(=O)(=O)N1CC2(CN(C(=O)Nc3cccc(F)c3)[C@H](CO)c3c2c2ccc(OC)cc2n3C)C1	/	/	.	/	/	/	/
CC[C@]12c3[nH]c4ccc(OC)cc4c3CCN1C(=O)C(CC(=O)NCCCn1ccnc1)C[C@@H]2C(=O)N1CCN(C(=O)C2CC2)CC1 (stereo partly specified)	.	.	.	.	.	/	/
Cc1[nH][nH]c(=O)c1C=NCc1cccc(C(F)(F)F)c1	.	.	.	.	.	/	/
O=C(NC1CCC1)[C@H]1[C@H](CO)[C@H]2Cn3c(ccc(C4=CCCC4)c3=O)[C@H]2N1C(=O)C1CCCC1	.	/	.	/	/	/	/
CCC(=O)N(C)C[C@H]1Oc2cc(C3=CCCCC3)ccc2S(=O)(=O)N([C@@H](C)CO)C[C@H]1C	/	/	.	/	/	/	/
Cc1c(C(=O)NCc2ccc(F)cc2)oc2ccc(S(=O)(=O)N3CCOCC3)cc12	.	.	.	.	.	/	/

Assay outcomes (PubChem)
